Assay outcomes: PubChem BioAssay, National Center for Advancing Translational Sciences (NCATS)
Rows were chosen to be rich in hits. Some 0.64% of all compounds tested hit in one or more screens of this group.
TRb-SRC2 inh: inhibitors of human thyroid hormone receptor beta-SRC2 interaction; Potency, µM (doses to about 106 µM), hits mostly inhibitors; 280,000 compounds, 0.065% hits; P10828; TRbeta-SRC2 peptide binding, fluorescence polarization; receptor liganded with 1 µM T3; AID 1469; note: nearly all actives have a fitted effect of over 50% in size
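Fluorescence polarization of 20 nM Texas Red SRC2 peptide with 0.6 uM human TRb ligand-binding domain, in Tris buffer with 1uM T3 and 5% DMSO. Incubated 5 hr ambient; normalized to unbound and bound controls.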
BLM helicase inh: inhibitors of human Bloom syndrome helicase BLM; P54132; recombinant BLM DNA unwinding, fluorescence dequenching; Potency, µM (series often up to 56.1 µM), usual class: inhibitors; 350,000 compounds, 0.2% hits; note: nearly all actives have a fitted effect of over 35% in size
TR SRC2 fluor cs: Texas Red fluorescence interference in TRb-SRC2 counter-screen; TRb/SRC2 Texas Red total fluorescence interference; Potency, µM (top dose mostly 106 µM); 280,000 compounds, 0.29% hits; active = well fitted curve in either direction with a large enough effect; inconclusive = small, poorly fitted or top-dose-only effect
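Human TRb ligand-binding domain at 0.6 uM with 20 nM Texas Red SRC2 peptide in Tris buffer containing 1 uM T3 and 5% DMSO, incubated with compound 5 h at ambient temperature. Total fluorescence (555/632 nm) calculated as parallel + 2 × perpendicular.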
RECQ1 inh: blocks DNA unwinding by human RECQ1; P46063; RECQ1 DNA unwinding, red fluorescence kinetic read; Potency, µM (top dose mostly 57.3 µM), actives largely listed as inhibitors; 240,000 compounds, 0.54% hits; note: nearly all actives have a fitted effect of over 30% in size
Target sequence (P46063 whole entry, looked up): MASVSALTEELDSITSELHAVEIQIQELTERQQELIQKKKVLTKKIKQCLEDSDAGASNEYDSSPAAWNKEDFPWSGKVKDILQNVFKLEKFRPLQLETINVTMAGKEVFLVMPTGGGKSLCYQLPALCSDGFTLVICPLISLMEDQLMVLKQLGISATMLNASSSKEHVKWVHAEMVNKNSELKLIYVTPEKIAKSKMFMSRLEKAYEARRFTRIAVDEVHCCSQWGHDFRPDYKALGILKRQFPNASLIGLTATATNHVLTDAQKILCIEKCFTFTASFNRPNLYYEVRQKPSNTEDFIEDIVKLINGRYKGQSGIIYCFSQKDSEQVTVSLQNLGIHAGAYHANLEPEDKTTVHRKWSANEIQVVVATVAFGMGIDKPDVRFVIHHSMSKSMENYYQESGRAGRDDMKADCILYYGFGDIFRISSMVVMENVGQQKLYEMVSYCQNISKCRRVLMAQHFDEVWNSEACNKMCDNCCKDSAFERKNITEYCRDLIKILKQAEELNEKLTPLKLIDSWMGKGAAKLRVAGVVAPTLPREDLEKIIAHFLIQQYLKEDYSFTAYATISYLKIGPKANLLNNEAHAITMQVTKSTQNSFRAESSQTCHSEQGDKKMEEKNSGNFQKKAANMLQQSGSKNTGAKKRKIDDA
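50 nM RECQ1T1 preincubated 15 min with compound in Tris pH 8.0 buffer with MgCl2, DTT, Tween-20 and 2.5 ug/ml poly(dI-dC); started with 200 nM TAMRA/BHQ-2 forked duplex and 2 mM ATP. Unwinding read as fluorescence (525/598 nm), two reads 2 h apart.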
Large screens that a line does not name were inactive; ! = not confirmed by another sample; [ ] = another dose, or the depositor's remark. Unless noted, calls come from the whole dose curve; as a rule, active = well fitted curve in the direction sought with a large enough effect; inconclusive = small, poorly fitted or top-dose-only effect, or another doubt; inactive = no such curve, though single readings can be large; an effect the other way counts as inactive or inconclusive.

Cc1ccc(C2CC(=O)Oc3cc4c(cc32)OCO4)cc1 (centres undefined)	RECQ1 inh 32µM
O=[N+]([O-])c1ccc(-c2cnc(SC(c3ccccc3)c3ccccc3)[nH]2)cc1	none
O=C(O)CSc1nnc(COc2ccc([N+](=O)[O-])cc2)n1-c1ccccc1	none
Cc1ccc(N2CC(C(=O)NCCC(C)C)CC2=O)cc1 (centres undefined)	none
CCCCC(CC)COC(=O)/C=C\C(=O)OCC(CC)CCCC (centres undefined)	none (no result: BLM helicase inh, RECQ1 inh)
COc1ccc([N+](=O)[O-])cc1NC(=O)Nc1cccc(Cl)c1	none
COc1cc2cc3c(N)c(C(=O)Nc4sc(C)c(C)c4C#N)sc3nc2cc1OC	TRb-SRC2 inh inconclusive, BLM helicase inh 32µM, TR SRC2 fluor cs inconclusive, RECQ1 inh 10µM
CCc1nn(CC(=O)Nc2ccc(N(CC)CC)cc2C)c(=O)c2cc3sccc3n12	none (no result: RECQ1 inh)
[O][C@H]1[C@@H](O)[C@@H](CO)O[C@@H](O[C@@H]2[C@@H]3OC[C@H]2O[C@H](O[C@@H]2[C@@H](O)[C@H](C[C@@H]4[C@@H]5OC[C@H]4O[CH][C@@H]5O)O[C@H](CO)[C@@H]2OS(=O)(=O)O)[C@@H]3OS(=O)(=O)O)[C@@H]1O	BLM helicase inh inconclusive, RECQ1 inh 4µM
CCOc1ccc(S(=O)(=O)NCCSCc2ccco2)cc1	none
COc1ccc([N+](=O)[O-])cc1NC(=O)Nc1ccc(OC)c(OC)c1	BLM helicase inh 32µM
C=CC(=O)OCC(C)OCC(C)OCC(C)OC(=O)C=C (centres undefined)	none (no result: BLM helicase inh, RECQ1 inh)
COc1cc(CC2COC(c3ccc(O)c(OC)c3)C2COC(C)=O)ccc1O (centres undefined)	BLM helicase inh 25µM, RECQ1 inh 25µM
Cc1cc(Cc2cc(C)cc(C(C)(C)C)c2O)c(O)c(C(C)(C)C)c1	none (no result: BLM helicase inh, RECQ1 inh)
COC(=O)c1c(Cl)nn(C)c1S(=O)(=O)NC(=O)Nc1nc(OC)cc(OC)n1	none (no result: BLM helicase inh, RECQ1 inh)
CCn1c(C)nc2cc(C(=O)NNC(=O)CCC3CCCCC3)ccc21	TRb-SRC2 inh inconclusive, TR SRC2 fluor cs 3.5µM[quencher]
O=C1NC(=Nc2ccccc2)S/C1=C\C=C\c1ccco1	BLM helicase inh 13µM
Cc1ccc2nc(/C(C#N)=C/c3ccc(O)c(O)c3)[nH]c2c1	BLM helicase inh 20µM (no result: TRb-SRC2 inh, TR SRC2 fluor cs, RECQ1 inh)
COc1cccc(N2C(=O)CC(Nc3ccc(N4CCOCC4)cc3)C2=O)c1 (centres undefined)	none
CCOc1cc(CNc2ccc(O)cc2)cc(Br)c1OCc1ccccc1F	TRb-SRC2 inh 32µM, BLM helicase inh inconclusive, TR SRC2 fluor cs inconclusive
COc1ccc(Cn2c3nc4ccccc4nc3c3c(=O)n(Cc4ccco4)cnc32)cc1	RECQ1 inh 28µM
O=C(Cn1cc[n+](CC(=O)c2ccccc2)c1)c1ccccc1	RECQ1 inh 22µM
CC(CCc1ccc(O)cc1)NCCc1ccc(O)c(O)c1 (centres undefined)	none
CCc1cccc(C)c1NC(=O)CN1C(=O)C2(SCC(=O)N2c2cccc(F)c2)c2ccccc21 (centres undefined)	TR SRC2 fluor cs 20µM[quencher] (no result: RECQ1 inh)
Cc1ccc(C(=O)Nc2ccc(Br)cc2)cc1S(=O)(=O)N1CCOCC1	none (no result: RECQ1 inh)
CCc1cc(C(=O)N=Nc2c(O)[nH]c3ccc([N+](=O)[O-])cc23)c2ccccc2n1	BLM helicase inh 18µM
Cc1cccc(-n2c(O)c(C=Nc3ccccc3O)c3ccccc3c2=O)n1	BLM helicase inh 16µM
Nc1ccc(O)c2c1C(=O)c1ccccc1C2=O	BLM helicase inh 14µM
CCOc1ccccc1C(=O)N1CCC(c2nc3ccccc3o2)CC1	none (no result: RECQ1 inh)
C=Cc1ccc(CSc2nc(-c3ccccc3C)nc3c2Cc2c(CO)cnc(C)c2O3)cc1	none (no result: RECQ1 inh)
CCOC(=O)c1c(-c2ccccc2)oc2ccc(NS(=O)(=O)c3ccc(C)cc3)cc12	TR SRC2 fluor cs 40µM[quencher] (no result: RECQ1 inh)
CC(C)c1onc(C(=O)Nc2sc3c(c2C#N)CCC3)c1[N+](=O)[O-]	RECQ1 inh 40µM
Cc1cc(C(=O)CSc2nc3ccccc3c(=O)n2C)c(C)n1CC1CCCO1 (centres undefined)	none
Cc1ccc(Cl)cc1N1CCN(C(=O)c2ccc(CS(=O)(=O)c3ccc(Br)cc3)o2)CC1	TR SRC2 fluor cs 1000µM[quencher] (no result: RECQ1 inh)
O=C(Nc1nnc(S(=O)(=O)N2CCCCC2)s1)c1ccc(F)cc1	TR SRC2 fluor cs 100µM[quencher] (no result: RECQ1 inh)
Cc1ccc(C)c(S(=O)(=O)/N=C2\C=C(NS(=O)(=O)c3ccccc3)C(=O)c3ccccc32)c1	none (no result: TRb-SRC2 inh, TR SRC2 fluor cs, RECQ1 inh)
CC1CCC(NC(=O)c2ccc3c(c2)N(Cc2ccccc2)C(=O)c2ccccc2S3(=O)=O)CC1 (centres undefined)	TR SRC2 fluor cs inconclusive (no result: RECQ1 inh)
CC1CCN(c2oc(-c3ccc(COc4ccccc4)o3)nc2C#N)CC1	none (no result: RECQ1 inh)
Cc1cc(C(=O)Nc2sc(C)c(C)c2C#N)no1	none
O=C(C1=NN[C@@H]2C(=O)N(c3cccc(F)c3)C(=O)[C@H]12)C(c1ccccc1)c1ccccc1	none
Cc1ccc(NC(=O)CSc2nc(C)c(Cc3ccccc3)c(=O)[nH]2)cc1C	TRb-SRC2 inh inconclusive, TR SRC2 fluor cs 40µM![quencher]
